{"source": "PubChem BioAssay AID624273", "about": "(Broad Institute, 2012)", "note": "About 230 (23%) of roughly 1,000 compounds were called active. About 1% were inconclusive and are not listed. The rule behind the calls is not given here. This is one part of the list. Potency and affinity values are given separately.", "data": [{"molecular_target": "Long-chain-fatty-acid--AMP ligase FadD28 (Mycobacterium tuberculosis (strain ATCC 25618 / H37Rv)) (UniProt P9WQ59)", "sequence (P9WQ59 whole entry, looked up)": "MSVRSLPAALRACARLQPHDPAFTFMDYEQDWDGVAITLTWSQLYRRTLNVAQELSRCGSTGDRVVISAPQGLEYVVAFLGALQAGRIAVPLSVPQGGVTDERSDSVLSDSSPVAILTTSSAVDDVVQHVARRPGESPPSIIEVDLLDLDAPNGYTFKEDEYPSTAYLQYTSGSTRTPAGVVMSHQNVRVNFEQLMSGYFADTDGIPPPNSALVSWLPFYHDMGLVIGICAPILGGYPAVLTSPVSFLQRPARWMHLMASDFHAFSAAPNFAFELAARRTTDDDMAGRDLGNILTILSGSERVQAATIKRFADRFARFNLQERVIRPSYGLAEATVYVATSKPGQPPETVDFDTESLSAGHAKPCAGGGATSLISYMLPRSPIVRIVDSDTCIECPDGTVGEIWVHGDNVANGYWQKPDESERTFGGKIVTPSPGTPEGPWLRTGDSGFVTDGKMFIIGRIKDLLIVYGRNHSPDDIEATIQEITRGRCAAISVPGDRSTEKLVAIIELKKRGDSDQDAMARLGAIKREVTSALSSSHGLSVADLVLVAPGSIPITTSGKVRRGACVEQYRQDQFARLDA", "assay": "inhibitors of FadD28 bisubstrate probe binding, dose response, biochemical, fluorescence polarization, cherry-pick (AID 624273)", "conditions": "series mostly up to 50 µM; activity change, negative = inhibition: at the top concentration", "values": [{"smiles": "O=C1NN(c2ccc(Cl)c(Cl)c2)C(=O)/C1=C/c1ccc(-c2ccccc2C(=O)O)o1", "activity change, negative = inhibition": "-16% (inactive)"}, {"smiles": "O=[N+]([O-])c1ccc2[nH]c(=S)sc2c1", "activity change, negative = inhibition": "-12.6% (inactive)"}, {"smiles": "Clc1cccc(/C=N/N2CCN(Cc3ccccc3)CC2)c1", "activity change, negative = inhibition": "-9.04% (inactive)"}, {"smiles": "O=C(Nc1cnc2sccn2c1=O)c1ccccc1Cl", "activity change, negative = inhibition": "-0.049% (inactive)"}, {"smiles": "Cc1ccc(-n2nnnc2SCC(=O)Nc2nc(-c3ccc(F)cc3)cs2)cc1C", "activity change, negative = inhibition": "-3.67% (inactive)"}, {"smiles": "CC1=NN(c2ccc([N+](=O)[O-])cc2)C(=O)C1", "activity change, negative = inhibition": "-2.29% (inactive)"}, {"smiles": "COc1ccccc1CO/N=C/NC(=O)c1c(OC)ccnc1Oc1ccc(F)cc1", "activity change, negative = inhibition": "-3.92% (inactive)"}, {"smiles": "COCCNC(=O)C1CC(=O)N(c2ccc(OC)cc2)C1c1ccc(OC)cc1", "note": "(configuration not stated)", "activity change, negative = inhibition": "-2.94% (inactive)"}, {"smiles": "CCCOC(=O)c1ccc(NC(=O)c2cc(OC)c(OC)c(OC)c2Br)cc1", "activity change, negative = inhibition": "-21.2% (inactive)"}, {"smiles": "Cc1cccc(NC(=O)CN2C(=O)N/C(=C/c3ccc(C)s3)C2=O)c1", "activity change, negative = inhibition": "-16.4% (inactive)"}, {"smiles": "CCOc1cc(C2NC(=O)NC(C)=C2C(=O)OCC2CCCCC2)ccc1O", "note": "(configuration not stated)", "activity change, negative = inhibition": "-0.672% (inactive)"}, {"smiles": "COc1ccc(/C=C2/NC(=O)N(CC(=O)Nc3cccc(C)c3)C2=O)cc1O", "activity change, negative = inhibition": "-5.24% (inactive)"}, {"smiles": "CC(C)NC(=O)N1CCC(n2nccc2NC(=O)CCOc2ccccc2)CC1", "activity change, negative = inhibition": "-2.33% (inactive)"}, {"smiles": "O=C1NC(=S)S/C1=C\\c1cc2ccccc2nc1N1CCCCC1", "activity change, negative = inhibition": "-17% (inactive)"}, {"smiles": "COc1ccc(/C=C2/C(=O)N(Cc3ccco3)C(=O)N(C(C)C)C2=O)cc1", "activity change, negative = inhibition": "-13.7% (inactive)"}, {"smiles": "CC1CC(C)CN(CCCNC(=O)Cn2cccc2C(=O)c2ccccc2)C1", "note": "(configuration not stated)", "activity change, negative = inhibition": "-8.05% (inactive)"}, {"smiles": "CC(=O)c1ccc(C(=O)N2CCCC(Nc3ccccc3)C2)s1", "note": "(configuration not stated)", "activity change, negative = inhibition": "-0.111% (inactive)"}, {"smiles": "O=C(c1ccc2nc(Cc3cccc(Cl)c3)oc2c1)N1CCC(O)CC1", "activity change, negative = inhibition": "-9.52% (inactive)"}, {"smiles": "CCOC(=O)Nc1cc(N)ncn1", "activity change, negative = inhibition": "-3.17% (inactive)"}, {"smiles": "COc1ccc(CCNC(=O)C(=O)NCCCN2CCOCC2)cc1", "activity change, negative = inhibition": "-10.2% (inactive)"}, {"smiles": "CCN(CC)c1ccc(/C=c2\\sc3nnc(-c4ccccc4Cl)n3c2=O)cc1", "activity change, negative = inhibition": "-17.7% (inactive)"}, {"smiles": "Cc1ccc(S(=O)(=O)N2CCC(NC(=O)c3cccc(F)c3)CC2)cc1", "activity change, negative = inhibition": "-2.21% (inactive)"}, {"smiles": "CCC1(C)Cc2ccccc2-c2nc(NCCO)[nH]c(=O)c21", "note": "(configuration not stated)", "activity change, negative = inhibition": "-2.68% (inactive)"}, {"smiles": "COCC(=O)/C=C1\\Sc2ccccc2N1C", "activity change, negative = inhibition": "-3.4% (inactive)"}, {"smiles": "O=Cc1ccc(C(=O)OCC(=O)NC(=O)Nc2ccccc2F)cc1", "activity change, negative = inhibition": "-11% (inactive)"}, {"smiles": "COc1cccc(-c2nc3ccc(C(=O)NC(C)Cc4cccnc4)cc3o2)c1", "note": "(configuration not stated)", "activity change, negative = inhibition": "5.79% (inactive)"}, {"smiles": "Cc1ccc2nc(SCC(=O)Nc3ccc(C(N)=O)cc3)[nH]c2c1", "activity change, negative = inhibition": "0.456% (inactive)"}, {"smiles": "Cc1ccc(OCC(=O)Nc2ccncc2)cc1", "activity change, negative = inhibition": "-4.8% (inactive)"}, {"smiles": "O=S(=O)(c1ccc(N2CCC(c3ccc(Cl)cc3)=N2)cc1)N(CCO)CCO", "activity change, negative = inhibition": "-2.48% (inactive)"}, {"smiles": "Cc1noc(NS(=O)(=O)c2ccc(NC(=O)/C=C/c3ccc(Br)cc3)cc2)c1C", "activity change, negative = inhibition": "-3.32% (inactive)"}, {"smiles": "NC(N)=NS(=O)(=O)c1ccc(NC(=S)NC(=O)/C=C/c2ccc(F)cc2)cc1", "activity change, negative = inhibition": "-1.73% (inactive)"}, {"smiles": "CCOc1ccc(N(C(C)C(=O)Nc2cccnc2)S(C)(=O)=O)cc1", "note": "(configuration not stated)", "activity change, negative = inhibition": "-21.2% (inactive)"}, {"smiles": "COc1ccc(C2=NOC(C)(c3nnc(-c4ccccc4)o3)C2)cc1", "note": "(configuration not stated)", "activity change, negative = inhibition": "-2.62% (inactive)"}, {"smiles": "O=S(=O)(c1ccc(Nc2ccc(-c3ccc4c(c3)OCCO4)nn2)cc1)N1CCCC1", "activity change, negative = inhibition": "-17.2% (inactive)"}, {"smiles": "Cc1cc(-c2ccc(C)c(S(=O)(=O)Nc3ccc(S(N)(=O)=O)cc3)c2)on1", "activity change, negative = inhibition": "0.761% (inactive)"}, {"smiles": "Cc1ccccc1C(=O)OCCN(C)Cc1ccccc1", "activity change, negative = inhibition": "0.551% (inactive)"}, {"smiles": "COC(=O)C1=C(C)N(CCc2c[nH]c3ccccc23)C(=O)C1", "activity change, negative = inhibition": "-5.77% (inactive)"}, {"smiles": "CC(C)(C)c1ccc(OCCC(=O)Nc2cccc(S(=O)(=O)N3CCCC3)c2)cc1", "activity change, negative = inhibition": "-7.77% (inactive)"}, {"smiles": "COC(=O)c1cn(NC(=O)c2ccc([N+](=O)[O-])c(C)c2)c(=O)c2ccccc12", "activity change, negative = inhibition": "-5.95% (inactive)"}, {"smiles": "N#CC(=C=[N-])C1=C(C#N)C(c2ccccc2F)C([n+]2ccccc2)C(O)(C2CC2)N1", "note": "(configuration not stated)", "activity change, negative = inhibition": "-12.9% (inactive)"}, {"smiles": "COc1ccccc1C/C(N)=N/OC(=O)c1cccs1", "activity change, negative = inhibition": "-8.84% (inactive)"}, {"smiles": "COc1ccc(OC)c(NC(=O)CN2C(=O)C(C)N(c3ccc(C)cc3)C2=O)c1", "note": "(configuration not stated)", "activity change, negative = inhibition": "0.484% (inactive)"}, {"smiles": "Cc1ccc(S(=O)(=O)Nc2cccc3c2O[C@@H](CN(C)C(=O)Nc2ccc4c(c2)OCO4)[C@H](C)CN([C@@H](C)CO)C3=O)cc1", "activity change, negative = inhibition": "-2.6% (inactive)"}, {"smiles": "CCCc1cc(=O)[nH]c(SCc2ccc(C#N)cc2)n1", "activity change, negative = inhibition": "-3.34% (inactive)"}, {"smiles": "COc1ccccc1-c1cnc(C(O)c2cc(C)c(OC)c(C)c2)[nH]1", "note": "(configuration not stated)", "activity change, negative = inhibition": "-4.76% (inactive)"}, {"smiles": "O=C(NNC(=O)C1CC1)Nc1ccc(Cl)cc1", "activity change, negative = inhibition": "-0.529% (inactive)"}, {"smiles": "O=C(NCCN1CCN(c2ccccc2F)CC1)c1cccn2c(=O)c3ccccc3nc12", "activity change, negative = inhibition": "-3.39% (inactive)"}, {"smiles": "CCOc1ccc(OCCNC2CCCC2)cc1", "activity change, negative = inhibition": "-3.63% (inactive)"}, {"smiles": "CC(C)(C)C1CCc2c(sc(NC(=O)C3CCCO3)c2C(N)=O)C1", "note": "(configuration not stated)", "activity change, negative = inhibition": "-2.01% (inactive)"}, {"smiles": "O=C(O)Cn1c(CCS(=O)(=O)c2ccc(Br)cc2)nc2ccccc21", "activity change, negative = inhibition": "-2.94% (inactive)"}, {"smiles": "COc1ccc(-c2cc(C(F)(F)F)c3c(=O)n(-c4ccccc4)[nH]c3n2)cc1", "activity change, negative = inhibition": "-16.9% (inactive)"}, {"smiles": "O=C(CSc1ccc(Cl)cc1)NC1=NN(c2ccccc2)C(=O)C1", "activity change, negative = inhibition": "-7.19% (inactive)"}]}]}
